Shown are actives, neighbours in structure and some others; about 1.1% of the full set was active somewhere.
PGK inhibitor: T. brucei PGK inhibition; PGK/GAPDH coupled, Kinase-Glo luminescence, 60 min; Potency, µM (top dose mostly 57.5 µM), usual class: inhibitors; 0.043% of 380,000 active; AID 602233; further: nearly all actives have a fitted effect of over 60% in size
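Recombinant glycosomal PGK reaction used 1,3-bisphosphoglycerate generated in-well by GAPDH (100nM final) in 100mM TEA pH 7.6, 5mM MgCl2, 0.01% Tween-20. After 60 minutes at room temperature, ATP was read by Kinase-Glo Plus luminescence end-point.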
Pin1 inhibitor: human Pin1 inhibition; Potency, µM (top dose mostly 115 µM), most hits filed as inhibitors; 0.009% of 390,000 active; Pin1 FP peptide displacement, HiFluor488, 10 min; Q13526; AID 504891; active means well fitted inhibition curve with a large enough effect in the polarisation, with a control signal flat, not every such curve was filed as active; inconclusive means small, poorly fitted or top-dose-only effect, or effect the other way, or a change in a side signal; inactive means no such curve, though single readings can be large or run the other way; the % refers to the polarisation
Target sequence (Q13526 whole entry, looked up): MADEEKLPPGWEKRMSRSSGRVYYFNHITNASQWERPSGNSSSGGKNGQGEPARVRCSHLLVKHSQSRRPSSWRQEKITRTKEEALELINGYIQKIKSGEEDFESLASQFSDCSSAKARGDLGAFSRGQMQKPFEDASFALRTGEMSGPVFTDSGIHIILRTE
Tb PFK inh: inhibitors of T. brucei phosphofructokinase | 0.17% of 330,000 active | O15648 | T. brucei PFK, ADP-Glo luminescence | AID 485367 | Potency, µM (doses to about 57.5 µM), actives largely listed as inhibitors; further: nearly all actives have a fitted effect of over 60% in size
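PFK 1.25 nM, F6P 0.5 mM, ATP 0.1 mM, 0.1 M TEA pH 8.0, 5 mM MgCl2, 0.01% Tween20, 0.1% BSA; 45 min RT. ADP-Glo readout. qHTS titration up to 57 uM; curves fitted, compounds curve-classed.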
VDR inh: vitamin D3 receptor (human) inhibition; P11473; VDR-SRC2-3 peptide fluorescence polarization, 2 h; Potency, µM, most hits filed as inhibitors; 0.93% of 400,000 active; AID 504847
Target sequence (P11473 whole entry, looked up): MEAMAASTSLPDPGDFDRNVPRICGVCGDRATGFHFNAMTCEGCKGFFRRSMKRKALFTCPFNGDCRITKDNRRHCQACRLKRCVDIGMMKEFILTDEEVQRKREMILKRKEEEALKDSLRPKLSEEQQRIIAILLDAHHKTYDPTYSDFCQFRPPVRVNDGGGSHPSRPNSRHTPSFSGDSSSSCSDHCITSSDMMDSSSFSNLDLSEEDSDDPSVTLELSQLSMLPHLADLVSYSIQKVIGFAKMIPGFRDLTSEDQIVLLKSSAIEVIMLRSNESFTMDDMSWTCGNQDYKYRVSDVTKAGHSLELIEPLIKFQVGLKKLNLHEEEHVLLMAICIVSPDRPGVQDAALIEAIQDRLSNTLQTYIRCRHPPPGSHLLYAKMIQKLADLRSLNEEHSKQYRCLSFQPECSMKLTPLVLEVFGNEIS
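Signal is fluorescence polarization, reporting how far test compounds block the interaction of VDR with the SRC2-3 coregulator peptide after a 2 h room-temperature incubation.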
GLS inh: inhibitors of human glutaminase (GLS); GLS enzymatic activity, qHTS titration; Potency, µM (top dose mostly 45.5 µM), most hits filed as inhibitors; 0.21% of 410,000 active; AID 624170
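Assay buffer: 45 mM KH2PO4 pH 8.2, 0.02% Tween-20. hKGA acts on L-glutamine (1 mM solution added); product glutamate is reported by an oxidase/peroxidase Amplex Red coupling, with fluorescence taken at baseline and 30 min.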
Numbers stand for hits; n = inactive; u = inconclusive; x = no result given; ! = not active in a repeat. Unless noted, the call rests on the fitted dose curve; in most records, active means well fitted curve in the direction sought with a large enough effect; inconclusive means small, poorly fitted or top-dose-only effect, or another doubt; inactive means no such curve, though single readings can be large; an effect the other way counts as inactive or inconclusive.

SMILES | PGK inhibitor | Pin1 inhibitor | Tb PFK inh | VDR inh | GLS inh
CC(c1ccccc1)N1C(=O)/C(=C/c2ccncc2)SC1=S (stereo unspecified) | n | n | n | 44.7µM | n
C=CC(C)(C)c1c(O)c(CC=C(C)C)c(O)c2c(=O)c3ccc(O)c(O)c3oc12 | n | u | x | n | n
C=CCNC(=S)Nc1ccc(N(C)C)cc1 | n | n | n | 79µM | n
C1CCC[C@H]2CCCN3CC[C@H](CCCCCC[C@@H]4CCCN5CC[C@H](CC1)OC45)OC23 | x | x | x | n | x
Cc1ccccc1CS(=O)(=O)c1ncc(Cl)c(C(=O)Nc2nnc(C(C)C)s2)n1 | n | n | x | u | n
O=[N+]([O-])c1cccc(N/N=C/c2cccc(O)c2O)c1 | n | n | n | n | 7.9µM
CNC(=O)c1cc(Nc2nnc(-c3ccc(O)cc3)c3ccccc23)ccc1OC | n | u | n | n | 11.2µM
O=c1[nH]c(/C=C\c2ccc(O)c(O)c2)nc(O)c1[N+](=O)[O-] | n | u | n | n | 7.9µM
COc1ccc(-c2cc(CNS(=O)(=O)c3ccc(NC(C)=O)cc3)on2)cc1 | n | n | n | n | n
O=C(O)c1ccc2c(c1)[C@@H]1C=CC[C@@H]1[C@H](c1ccccn1)N2 | u | u | x | u | 2.82µM
O=C(C1CC1)N1CCN(c2ccc(O)cc2)CC1 | n | n | n | n | 10µM
CN(CCC#N)C(=O)COC(=O)c1c2c(nc3ccccc13)/C(=C/c1ccco1)CC2 | u | u | u | n | 6.31µM
CC(=O)SC(C[N+](=O)[O-])c1cn(C(C)=O)c2ccccc12 (stereo unspecified) | n | n | u | 45µM | u
O=C(CNC(=O)c1ccccc1)Sc1ccccc1 | n | n | x | 44.7µM | n
Cc1ccc(NC(=O)/C(C#N)=N/Nc2ccc(C(=O)O)cc2)c(C)c1 | n | n | n | n | n
COc1ccc(C2C=C(c3ccccc3)Nc3nc(NC(=O)/C=C/c4ccc(F)cc4)nn32)cc1 (stereo unspecified) | n | n | x | n | u
CCN1CCN(Cc2ccc(NC(=O)c3ccc(C)c(NC(=O)c4nccn4C)c3)cc2C(F)(F)F)CC1 | n | n | n | n | n
CC1=C[C@@H](O)CC(C)(C)[C@@H]1/C=C/C(C)=C/C=C/C(C)=C/C=C/C=C(C)/C=C/C=C(C)/C=C/C1=C(C)C[C@H](O)CC1(C)C | x | x | x | 28.2µM | n
COc1ccc(CC(Cc2ccc(OC)c(OC)c2)NC=O)cc1OC | n | x | x | x | n
COc1cccc2sc3cc(NCc4ccc(C)o4)ccc3c(=O)c12 | n | n | n | 89µM | n
CCN(CC(=O)Nc1c(F)cccc1F)C(=O)c1ccc2ccccc2n1 | n | n | n | n | n
Cc1cccc(N2CCN(S(=O)(=O)c3cn(C)c(C)n3)CC2)c1C | n | n | x | n | n
COc1ccc(N2Cc3cccc(C(=O)O)c3C2=O)cc1 | u | n | u | n | 16µM
CN(C)C1C(=O)C(C(N)=O)=C(O)[C@@]2(O)C(=O)C3=C(O)c4c(O)ccc(Cl)c4C(O)[C@H]3C[C@@H]12 (stereo partly specified) | x | x | x | n | x
CSc1nc2c(c(=O)[nH]c(=O)n2C)n1Cc1ccc(Cl)cc1 | n | n | n | 89µM | n
SMILES | PGK inhibitor | Pin1 inhibitor | Tb PFK inh | VDR inh | GLS inh
Cc1ccc(C)c(/C=C2\N=C(c3ccccc3F)OC2=O)c1 | n | n | n | 79.4µM | n
CN(C)CC1CCC/C(=C/c2ccc(Cl)cc2)C1=O (stereo unspecified) | n | n | x | 79µM | n
CCc1cccc(CC)c1NC(=O)/C(C#N)=C/c1ccccc1C(F)(F)F | n | n | n | 50.1µM | n
Cc1ncoc1C(=O)Nc1ncc([N+](=O)[O-])s1 | n | n | n | 89µM | n
Cn1ccnc1Sc1cc(NCCCO)c([N+](=O)[O-])c2nonc12 | n | n | n | 20µM | n
CC1CN(C(=O)CCC(=O)NCc2cccs2)c2ccccc2O1 (stereo unspecified) | n | n | x | n | n
O=C(/C=C/c1cccs1)c1ccc(NC(=O)c2cccc(Br)c2)cc1 | n | n | n | n | n
Cc1cc(/C=C2/C(=O)NN(c3ccccc3)C2=O)c(C)n1-c1ccc(O)cc1 | n | n | n | u | n
C=C(C)C(=O)Oc1ccc(N=Nc2ccc(C)cc2)ccc1=O | 2.8µM | x | x | u | u
O=C(c1cnccn1)N1CCC[C@@]2(CCN(c3ccccc3)C2)C1 | x | x | x | n | x
Cc1ccc(N/N=C(\C#N)C(N)=S)c(C)c1 | n | n | n | 50µM | u
COCCCNC(=O)C1CCN(C(=O)c2ccc(-n3ccc4ccccc43)s2)CC1 | n | n | x | n | n
O=C(c1csnn1)N1CCC[C@@]2(CCN(c3ccncc3)C2)C1 | x | x | x | 71µM | x
COc1c2c(c(C(=O)/C=C/C(C)=C/c3ccccc3)c3c1OCO3)CCN(C)C2 | x | x | x | 44.7µM | x
CCNc1nc(C#N)nc(Nc2ccccc2)n1 | x | n | x | u | x
COc1cc2cc(CNc3ccc(C)cc3)c(=O)n(CC(=O)Nc3ccc(F)cc3F)c2cc1OC | n | n | x | n | u
COc1ccc(CC(=O)Nc2ccc(S(=O)(=O)N3CCC(C)CC3)cc2)c(OC)c1 | n | n | n | n | n
COc1ccc(S(=O)(=O)N2CCC(C(=O)NCCC(=O)Nc3cccc(Cl)c3)CC2)cc1 | n | n | n | 28.2µM | u
O=C1NC(=O)C(c2ccc(Cl)cc2Cl)N1 (stereo unspecified) | n | n | x | n | n
Cc1ccc(N=Cc2cc3c(cc2[N+](=O)[O-])OCO3)cc1[N+](=O)[O-] | n | u | x | u | n
CCN1CCN(Cc2ccc(NC(=O)c3ccc(C)c(NC(=O)N4CCNC4=O)c3)cc2C(F)(F)F)CC1 | 25µM! | n | n | n | n
CC(=O)C1=C(c2ccccc2)NC(=S)NC1c1ccc(O)c(O)c1 (stereo unspecified) | n | u | n | n | 8.9µM
O=C1C=CC(=O)c2c(O)c(Cl)c(Cl)c(O)c21 | x | x | x | 4.47µM | x
C=CCn1c(SCC(=O)Nc2cccc(C)c2)nnc1-c1cnccn1 | n | n | n | n | n
COc1cc(O)cc(OC)c1OC | x | x | x | 45µM | x
SMILES | PGK inhibitor | Pin1 inhibitor | Tb PFK inh | VDR inh | GLS inh
Cc1cc(N2C(=O)C=CC2=O)c([N+](=O)[O-])cc1C | n | n | u | 31.6µM | n
COc1ccc(-n2sc3ccccc3c2=O)cc1 | n | x | x | x | u
CCC(=S)/C=C1\Sc2ccccc2N1CCCS(=O)(=O)O | n | n | n | 71µM | n
c1ccc(CNc2ncncc2-c2ccc3c(c2)OCO3)cc1 | x | x | x | 28.2µM | x
CCC(=O)NC1CCc2cccc(OC)c2C1 (stereo unspecified) | x | x | x | n | x
Oc1ccc(NCc2ccc(OCc3ccccc3Cl)cc2)cc1 | n | n | x | u | n
Cc1ccc(-n2c(N)c(C(=O)N3CCOCC3)sc2=S)cc1 | n | n | n | 89.1µM | n
CCC(=O)c1ccc(OCC(=O)O)cc1 | n | n | n | n | n

High-throughput results (PubChem)
